Screening data deposited in PubChem BioAssay by National Center for Advancing Translational Sciences (NCATS).
HT1080 IDH1KD tx – HT-1080 IDH1 knockdown cell toxicity (counter line); HT-1080 IDH1 knockdown viability, ATP luminescence, 48 h; Potency, µM (series often up to 46.1 µM), most hits filed as cytotoxic; 360,000 compounds, 2% hits; AID 686971
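Cytotoxicity counter-line: IDH1KD HT-1080, 48 h, CellTiter-Glo. Curves classed by r2, magnitude and activity.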
IL-1B inflam inh – blocks inflammasome-driven IL-1 beta release; 360,000 compounds, 4.7% hits; activity change, % at 57.5 µM; THP-1 LPS/ATP IL-1B secretion, AlphaLISA, 16 h; stronger effect = lower value; in the data active = activity change below about -50%; inconclusive = mostly about -30% to -49%
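THP-1 cells pretreated 1 hr with compounds (up to 57.5 uM final), then stimulated with LPS (250 ng/mL final) plus ATP (1.25 mM final); secreted IL-1B measured by AlphaLISA after 16 hr, decreased signal indicating inhibition.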
HT1080-NT tox – kills 2HG-producing HT-1080-NT fibrosarcoma cells; AID 686970; 360,000 compounds, 1.6% hits; Potency, µM (titrated, usually from 46.1 µM), hits mostly cytotoxic; HT-1080-NT fibrosarcoma viability, CellTiter-Glo ATP luminescence, 48 h;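 note: NT is the 2HG producing partner of a matched IDH1 knockdown line; nearly all actives have a fitted effect of over 55% in size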
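Luminescent CellTiter-Glo readout after 48 hours of compound exposure at 37 degrees C defined viability of HT-1080-NT cells. Activity was normalized to DMSO wells and cell-free media wells; concentration-response curves were fitted and assigned curve classes.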
DT40 TDP1 no CPT – qHTS for Inhibitors of human tyrosyl-DNA phosphodiesterase 1 (TDP1): qHTS in cells in absence of CPT. DT40 Tdp1-/- hTDP1 cells, no CPT, ATP luminescence, 48 h. Potency, µM (titrated, usually from 46.2 µM), usual class: inhibitors. 420,000 compounds, 15% hits; note: nearly all actives have a fitted effect of over 55% in size
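Seeded 400 DT40-hTDP1 cells/well (vehicle DMSO, no 20 nM CPT); pinned compounds; ≥48 hr at 37 °C; CellTiter-Glo luminescence as viability measure.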
TDP1 cell CPT – DT40-hTDP1 cell growth loss with CPT; chicken DT40 Tdp1-/-;hTDP1 cells + 20 nM CPT, ATP luminescence, 48 h; Potency, µM (highest dose often 46.2 µM), most hits filed as inhibitors; 420,000 compounds, 12% hits; note: nearly all actives have a fitted effect of over 55% in size
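Cell growth measured by CellTiter-Glo luminescence after a minimum 48 h, 37 C compound exposure with 20 nM CPT in Tdp1-knockout DT40 cells stably expressing hTDP1, seeded 400/well; qHTS titration format.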
A number is an active result; n = inactive; u = inconclusive; x = no result shown; ! = not confirmed by another sample; [ ] = dose if it differs, or a comment. The list is not random: actives were taken first. Their share in the collection is about 19%. Unless noted, calls come from the whole dose curve; as a rule, active = well fitted curve in the direction sought with a large enough effect; inconclusive = small, poorly fitted or top-dose-only effect, or another doubt; inactive = no such curve, though single readings can be large; an effect the other way counts as inactive or inconclusive.

SMILES | HT1080 IDH1KD tx | IL-1B inflam inh | HT1080-NT tox | DT40 TDP1 no CPT | TDP1 cell CPT
COc1cccc(NC(=O)Nc2nccc(C)n2)c1 | n | n | n | n | n
Fc1ccccc1N1CCN(Cc2cccnc2)CC1 | n | n | n | n | n
NC(=O)c1ccsc1NC(=O)COC(=O)c1cnccn1 | n | n | n | n | n
CC1CCCCC12NC(=O)N(CC(=O)OCC(=O)N(C)C1CCCCC1)C2=O (configuration not stated) | n | n | n | n | n
COc1ccc2c(c1OC)C(=O)O[C@H]2C1c2c(cc3c(c2OC)OCO3)CCN1C (some centres not stated) | x | x | x | u | 16µM!
COc1ccc(Cc2nnc(SC(C)C(=O)Nc3ccc(F)cc3Cl)o2)cc1 (configuration not stated) | n | n | n | n | n
Cc1ccc(S(=O)(=O)N2CCN(C(=O)COC(=O)/C=C/c3ccccc3[N+](=O)[O-])CC2)c(C)c1 | n | n | n | u | u
O=C(COc1ccccc1F)N1N=C(c2cccs2)CC1c1ccco1 (configuration not stated) | n | n | n | u | u
COc1c(Cl)cnn(-c2ccc(C)cc2)c1=O | n | n | n | 16µM | u
O=C(Nc1ccc2c(c1)OCCO2)C1CCCN1S(=O)(=O)c1cccc2cccnc12 (configuration not stated) | n | n | n | n | n
Cn1c(C23CC4CC(CC(C4)C2)C3)n[nH]c1=S | n | n | n | u | u
CCOc1ccc(C(=O)NCC(=O)OCc2nnc(-c3ccccc3)o2)cc1OCC | n | n | n[9.24 µM] | n | n
CCc1cccc(OCCCCNCCOC)c1 | n | n | n | n | n
Cn1nc(C(=O)N2CCN(c3ccccc3F)CC2)c2c1-c1ccccc1S(=O)(=O)C2 | n | n | n | u | 15µM!
COc1ccc(C2=C(C)C(=NCCCN3CCN(c4cc(Cl)ccc4C)CC3)NS2(=O)=O)cc1 | x | x | x | 8.2µM | 6.5µM
Cc1ccc(S(=O)(=O)CCNC(=O)Cc2ccccc2)cc1 | n | n | n | u | 20.6µM
CCCC12CN3CC(CCC)(CN(C1)C3C(O)C(O)C(O)CO)C2=O (configuration not stated) | n | n | n | n | n
CC(C)N1C(=O)CSC1c1ccc(Br)cc1 (configuration not stated) | n | n | n | n | n
COc1ccc(Cl)cc1C(=O)Nc1ccc(NC(C)=O)cc1 | n | n | n | n | n
Cc1ccc(Cn2nnc3c(=O)n(CC(=O)OCc4ccccc4)cnc32)cc1 | n | n | n | 16µM | 18µM
Cc1cccc(/C=C\c2nc3ccccc3c(=O)[nH]2)c1 | 5.8µM | n | u | 18.4µM | 20.6µM
O=C(CS(=O)CC(=O)Nc1cccnc1)Nc1ccc(F)cc1 (configuration not stated) | n | n | n | n | n
CCCS(=O)(=O)N1CCN(C(=O)c2cccc(OC)c2)CC1 | n | n | n | n | n
Cc1ccc(-c2nnc(Nc3ccc(C(=O)N(C)C)cc3)c3ccccc23)cc1S(=O)(=O)N(C)C | x | x | x | 10µM | 23µM
COc1ccccc1N1CCN(C(=O)c2cc3cc(F)ccc3[nH]2)CC1 | n | u | u | 23µM | u
SMILES | HT1080 IDH1KD tx | IL-1B inflam inh | HT1080-NT tox | DT40 TDP1 no CPT | TDP1 cell CPT
COc1ccccc1/C=C/C=N\N1CCN(Cc2ccccc2Cl)CC1 | n | n | n | 29µM | u
Cc1cc(C)c2c(=O)cc(C(=O)Nc3sc4c(c3C(=O)NCC3CCCO3)CCCC4)oc2c1 (configuration not stated) | x | x | x | n | n
CC(C)c1onc(C(=O)NC2CCCCC2)c1[N+](=O)[O-] | u | n | n | 20.6µM | 20.6µM
CS(=O)(=O)N(Cc1ccccc1)c1ccc(C(=O)Nc2ccccc2C(=O)O)cc1 | n | n | n | n | n
CCOc1ccc(C(=O)Nc2c(C(=O)c3ccccc3)oc3ccccc23)cc1 | x | x | x | n | n
CC(/C=C1\SC(=S)N(NC(=O)c2ccc(C)cc2)C1=O)=C\c1ccccc1 | n | n | n | u | n
O=C(c1ccc2c(=O)n(CCc3ccccc3)c(=O)[nH]c2c1)N1CCN(C(=O)c2ccco2)CC1 | n | x | n | 11µM | 13µM
CC(=O)Nc1ccc(S(=O)(=O)N(Cc2ccccc2)Cc2ccccc2)cc1 | x | x | x | 16µM | u
COc1cc(Cl)c(NC2=CC(=O)C(=O)c3ccccc32)c(OC)c1 | 8.2µM | u | 9.2µM | u | 12µM
COc1ccc(CCNC(=O)Cn2nnc(C(=O)Nc3cc(C)ccc3C)c2N)cc1OC | n | n | n | n | u
C[C@@H](NC(=O)c1[nH]cnc1C(=O)Nc1ccccc1F)c1ccccc1 | n | n | n | u | n
COc1cccc(NC(=O)Nc2nc(SC(C)(C)C)ns2)c1 | u | -72.8 | u | u | 14.6µM
Cc1cccc(-n2ncc(C(=O)Nc3ccc4c(c3)OCO4)c2C2CCN(C(=O)OC(C)(C)C)CC2)c1 | x | x | x | u | 18µM
CC(C)CCNC(=O)COc1ccc(C(=O)c2ccccc2)cc1 | n | u | u | u | 18.4µM
C[N+](C)(C)CCN1C(=O)c2ccccc2C1=O | n | n | n | n | n
CCOC(=O)CCCCC(=O)c1[nH]c(=O)[nH]c1CSCCO | u | -83.9 | n | n | n
CCC(C(=O)NC1CCCCC1)n1c(SCc2ccccc2F)nc2ccncc21 (configuration not stated) | n | n | n | u | u
Cc1ccc(C)c(NC(=O)Cn2cc(S(=O)(=O)c3ccc(F)cc3)c(=O)c3cc(F)ccc32)c1 | x | x | x | n | n
N#CCc1ccc(NC(=O)Nc2cccc(Cl)c2)cc1 | n | n | n | u | 16.4µM
Cc1ccc(NC(=S)NNc2ncc(C(F)(F)F)cc2Cl)c(C)c1 | u | n | u | u | u
CCOc1cc(/C=C2/SC(=S)N(CC3CCCO3)C2=O)ccc1O (configuration not stated) | n | n | n | 23.1µM | u
COc1cccc(-c2csc(N3CCN(C(=S)Nc4ccccc4Cl)CC3)n2)c1 | n | n | u | u | n
COC(=O)c1cccc(NC(=O)CN2CCc3ccccc3C2)c1 | n | n | n | n | n
CC(C)NC(=O)N(C)C[C@@H]1Oc2ccc(NC(=O)Nc3ccc(C(F)(F)F)cc3)cc2CC(=O)N([C@H](C)CO)C[C@@H]1C | u | n | u | u | u
CC1(C(=O)NC2CCN(Cc3ccccc3)CC2)CCN1Cc1cc2ccccc2o1 (configuration not stated) | n | n | n | n | u
C/C(=N\NC(=O)c1cc(O)ccc1O)c1cccc(NC(=O)c2ccc(Cl)cc2)c1 | u | -86 | n | 18µM | u
Cc1cc(C)cc(OCC(=O)Nc2ccc(F)cc2)c1 | n | -52 | n | n | n
CCn1c(COc2cccc(C)c2C)nnc1SCC(=O)N1CCN(c2ccc(OC)cc2)CC1 | n | n | n | 20.6µM | 20.6µM
